AddAB inh – less growth of phage-infected E. coli with AddAB; E. coli expressing H. pylori AddAB, absorbance growth; inhibition, % at 11.9 µM; 330,000 tested, 0.29% active; in the data active = inhibition above about 12%
Tat export inh – E. coli Tat transport inhibition; E. coli MC4100 TorA-mCherry Tat export, fluorescence; inhibition, % at 10 µM; 340,000 tested, 0.036% active; AID 488895;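 active = mean replicate inhibition at least 50% and at least half of replicates individually reaching 50%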;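 note: exported cargo escapes ClpAP degradation while cytoplasmic cargo is degraded and loses fluorescence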
E coli growth-1 – E. coli growth inhibition; Escherichia coli growth, OD600, 23 h; active compounds read low; OD600 absorbance (test concentration not listed); 330,000 tested, 0.21% active; AID 1053175;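 active = OD600 absorbance below the run mean of sample wells minus 3.6 SD, in any replicate, cut at about 0.56 in these data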
phage Ecoli inh – E. coli growth loss with phage present; growth absorbance; inhibition, % at 11.9 µM; 360,000 tested, 0.26% active; AID 651602; in the data active = inhibition above about 11%
E coli growth-2 – reduces bacterial viability in AddAB counter-screen. inhibition, % at 11.9 µM. E. coli V3065 growth, OD600 absorbance, 18 h. 330,000 tested, 0.27% active;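 active = inhibition above the campaign's mean inhibition across all tested compounds plus 3 SD, cut at about 9.9% in these data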;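 note: uninfected addAB+ strain grown without phage in ampicillin broth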
RecBCD conf – confirmation: growth loss of phage-infected RecBCD+ E. coli (RecBCD inhibitor screen) | AID 651982 | E. coli V66 + T4 2- phage, growth OD | 890 tested, 45% active | shares compounds with phage Ecoli inh | inhibition, % at 11.9 µM;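 active = mean inhibition over triplicates exceeding the hit threshold derived in the original primary screen, cut at about 11% in these data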
Ecoli viability – inhibits E. coli viability, flagging RecBCD hits as nonselective; AID 651983; 890 tested, 29% active; shares compounds with phage Ecoli inh; inhibition, % at 11.9 µM; absorbance (OD) growth; in the data active = inhibition above about 20%;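 note: E. coli strain V66 grown with compound alone and no phage infection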
AddAB phage OD – growth loss of phage-infected AddAB E. coli, RecBCD counter-screen | E. coli expressing H. pylori AddAB + T4 phage, OD growth; gene 2 mutant T4, recBCD-deleted host | shares compounds with phage Ecoli inh | AID 651984 | 890 tested, 45% active | inhibition, % at 11.9 µM;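 active = mean inhibition above the solvent-only control wells' mean plus 3 SD, cut at about 22% in these data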;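 note: higher means less bacterial growth from phage killing when AddAB is blocked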
Large screens that a line does not name were inactive (follow-up assays come after a bar, where shown). In the library only some 0.5% were active in any assay of this set; here they are far more common.

CCCCC(=O)NC(c1ccc(Cl)cc1Cl)c1ccc2cccnc2c1O (stereo not drawn)	phage Ecoli inh 19 (no result: AddAB inh, E coli growth-1, E coli growth-2) | RecBCD conf 13 | Ecoli viability inactive | AddAB phage OD 31
S=C(NCCCc1ccccc1)Nc1ccccc1	none (no result: AddAB inh, E coli growth-2)
C=CCN1CN(CCc2ccccc2)CNC1=S	none (no result: Tat export inh)
Cc1nc(N)nc(N)c1/C=C/C(C)(C)c1ccc(Cl)cc1	E coli growth-1 0.069, phage Ecoli inh 100 (no result: AddAB inh, E coli growth-2) | RecBCD conf 82 | Ecoli viability 89 | AddAB phage OD 100
Oc1c(Br)cc(Br)c2cccnc12	phage Ecoli inh 44 (no result: AddAB inh, E coli growth-1, E coli growth-2) | RecBCD conf 60 | Ecoli viability 68 | AddAB phage OD 53
Cc1ccnc(NC(c2ccccc2)c2ccc3cccnc3c2O)c1 (stereo not drawn)	phage Ecoli inh 17 (no result: AddAB inh, E coli growth-2) | RecBCD conf inactive | Ecoli viability inactive | AddAB phage OD inactive
CN=c1scc(-c2cccs2)n1/N=C/c1ccc(O)c(O)c1O	phage Ecoli inh 13.2 (no result: E coli growth-1) | RecBCD conf inactive | Ecoli viability inactive | AddAB phage OD inactive
O=C(Nc1ccccc1)Nc1ccc2snnc2c1	none
CC(=O)Nc1ccc(Sc2ccc([N+](=O)[O-])o2)cc1	phage Ecoli inh 21.4 (no result: AddAB inh, E coli growth-2) | RecBCD conf 14.9 | Ecoli viability inactive | AddAB phage OD 72.3
C/C(=N/NC(=O)c1cc2ccccc2cc1O)C1C(=O)c2ccccc2C1=O	phage Ecoli inh 11 (no result: E coli growth-1) | RecBCD conf inactive | Ecoli viability inactive | AddAB phage OD inactive
O=C(COc1ccccc1)N/N=C/c1ccc([N+](=O)[O-])o1	phage Ecoli inh 12, E coli growth-2 9.8 (no result: E coli growth-1) | RecBCD conf inactive | Ecoli viability inactive | AddAB phage OD 31
Cc1cc(NS(=O)(=O)c2ccc(NC(=S)Nc3ccc(Cl)cc3C)cc2)no1	phage Ecoli inh 12.4 | RecBCD conf inactive | Ecoli viability inactive | AddAB phage OD inactive
O=C(NC(=S)Nc1ncc(Br)cc1Br)c1ccccc1	none
O=C1c2ccccc2NC(c2cccc(F)c2)N1Cc1ccccc1 (stereo not drawn)	none
O=C(OCc1nnc(-c2ccccc2)o1)c1ccc([N+](=O)[O-])o1	none
CCN(CC)S(=O)(=O)c1cccc(C(=O)N/N=C/c2ccc(O)c(O)c2O)c1	AddAB inh 13.6, phage Ecoli inh 13.6 (no result: E coli growth-1) | RecBCD conf inactive | Ecoli viability inactive | AddAB phage OD inactive
O=C(Cc1cnn(-c2ccccc2)c1)c1ccc(O)c(O)c1O	phage Ecoli inh 11.3 | RecBCD conf inactive | Ecoli viability inactive | AddAB phage OD inactive
Nc1nc(N)nc(-c2ccc([N+](=O)[O-])o2)n1	E coli growth-1 0.51, phage Ecoli inh 103 (no result: AddAB inh, E coli growth-2) | RecBCD conf 64 | Ecoli viability 89 | AddAB phage OD 98
O=Cc1cc(N=Nc2ccccc2Cl)ccc1O	phage Ecoli inh 12 | RecBCD conf inactive | Ecoli viability inactive | AddAB phage OD inactive
COC(=O)c1c(C)[nH]c(C)c1C(=O)c1ccccc1Cc1ccccc1	none
CNc1ccc(-c2cccc([N+](=O)[O-])c2)cn1	none (no result: AddAB inh, Tat export inh, E coli growth-1, E coli growth-2)
NC(=O)/C(=C\c1ccc([N+](=O)[O-])o1)c1ccco1	phage Ecoli inh 100.0 (no result: AddAB inh, Tat export inh, E coli growth-1, E coli growth-2) | RecBCD conf 101.8 | Ecoli viability 102.6 | AddAB phage OD 101.1
Nc1nc(=O)n(C2OC(CO)C(O)C2O)cc1F (stereo not drawn)	phage Ecoli inh 21.1 (no result: AddAB inh, Tat export inh, E coli growth-1, E coli growth-2) | RecBCD conf 25.7 | Ecoli viability 21.1 | AddAB phage OD 52.8
COc1ccc(S(=O)(=O)N(CCC(N)=O)Cc2ccco2)cc1OC	phage Ecoli inh 98 | RecBCD conf inactive | Ecoli viability inactive | AddAB phage OD inactive
Cc1cc(O)c(C(C)C)cc1N=Nc1ccccc1C(=O)O	none
Cn1cc(S(=O)(=O)N2CCc3ccccc32)cc1C(=O)NC1CCCCC1	phage Ecoli inh 98.4 | RecBCD conf inactive | Ecoli viability inactive | AddAB phage OD inactive
CCOC(=O)c1cccc(NC(=S)N2CCN(c3ncc4c(=O)c(C(=O)O)cn(CC)c4n3)CC2)c1	none
CCCCOC(=O)C1=C(C)NC(=O)NC1c1cc2c(cc1Br)OCO2 (stereo not drawn)	none

Screening results: PubChem BioAssay, several laboratories
